In the supplement of paper PMC11732987, “Enantioselective OTUD7B fragment discovery through chemoproteomics screening and high-throughput optimisation” (Communications Chemistry, 2025):

How the values were obtained:
Assay in all cases: log2 ratio of Biotin-Ahx-Ub-VS probe labelling (fragment/DMSO); higher = less target engagement (more negative = stronger competition), active = hit call of the paper (q ≤ 0.05, log2 ratio ≤ -1)
Settings in all cases: compound concentration: 200 uM; treatment time: 3 h
[1] = target: USP9X (UniProt Q93008)
How it was run: (§1)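 HEK293T lysate (495 µg per sample, in Tris/CHAPS/IGEPAL buffer with protease inhibitors) was exposed in triplicate for 3 h to fragment at 200 µM or to vehicle, then to Biotin-Ahx-Ub-VS at 0.5 µM final for 1 h. Labelled DUBs were enriched on NeutrAvidin, digested with LysC and trypsin, and analysed by diaPASEF LC-MS/MS. Spectronaut label-free quantities were normalised to the global median, and values are average log2 ratios of fragment over vehicle from an unpaired t-test. Only proteins with ≥2 unique peptides were used.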

[2] = target: UniProt O00487
UniProt O00487, sequence (O00487 whole entry): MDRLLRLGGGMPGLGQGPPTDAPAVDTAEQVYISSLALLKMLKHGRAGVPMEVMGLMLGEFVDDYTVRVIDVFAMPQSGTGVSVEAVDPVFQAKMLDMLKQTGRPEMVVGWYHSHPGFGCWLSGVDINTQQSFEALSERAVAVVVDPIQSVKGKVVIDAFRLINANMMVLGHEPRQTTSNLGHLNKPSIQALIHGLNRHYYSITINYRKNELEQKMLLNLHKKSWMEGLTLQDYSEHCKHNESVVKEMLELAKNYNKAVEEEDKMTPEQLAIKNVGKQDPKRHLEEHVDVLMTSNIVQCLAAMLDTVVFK
How it was run: as §1

[3] = target: UniProt O00507
UniProt O00507, sequence (O00507 whole entry): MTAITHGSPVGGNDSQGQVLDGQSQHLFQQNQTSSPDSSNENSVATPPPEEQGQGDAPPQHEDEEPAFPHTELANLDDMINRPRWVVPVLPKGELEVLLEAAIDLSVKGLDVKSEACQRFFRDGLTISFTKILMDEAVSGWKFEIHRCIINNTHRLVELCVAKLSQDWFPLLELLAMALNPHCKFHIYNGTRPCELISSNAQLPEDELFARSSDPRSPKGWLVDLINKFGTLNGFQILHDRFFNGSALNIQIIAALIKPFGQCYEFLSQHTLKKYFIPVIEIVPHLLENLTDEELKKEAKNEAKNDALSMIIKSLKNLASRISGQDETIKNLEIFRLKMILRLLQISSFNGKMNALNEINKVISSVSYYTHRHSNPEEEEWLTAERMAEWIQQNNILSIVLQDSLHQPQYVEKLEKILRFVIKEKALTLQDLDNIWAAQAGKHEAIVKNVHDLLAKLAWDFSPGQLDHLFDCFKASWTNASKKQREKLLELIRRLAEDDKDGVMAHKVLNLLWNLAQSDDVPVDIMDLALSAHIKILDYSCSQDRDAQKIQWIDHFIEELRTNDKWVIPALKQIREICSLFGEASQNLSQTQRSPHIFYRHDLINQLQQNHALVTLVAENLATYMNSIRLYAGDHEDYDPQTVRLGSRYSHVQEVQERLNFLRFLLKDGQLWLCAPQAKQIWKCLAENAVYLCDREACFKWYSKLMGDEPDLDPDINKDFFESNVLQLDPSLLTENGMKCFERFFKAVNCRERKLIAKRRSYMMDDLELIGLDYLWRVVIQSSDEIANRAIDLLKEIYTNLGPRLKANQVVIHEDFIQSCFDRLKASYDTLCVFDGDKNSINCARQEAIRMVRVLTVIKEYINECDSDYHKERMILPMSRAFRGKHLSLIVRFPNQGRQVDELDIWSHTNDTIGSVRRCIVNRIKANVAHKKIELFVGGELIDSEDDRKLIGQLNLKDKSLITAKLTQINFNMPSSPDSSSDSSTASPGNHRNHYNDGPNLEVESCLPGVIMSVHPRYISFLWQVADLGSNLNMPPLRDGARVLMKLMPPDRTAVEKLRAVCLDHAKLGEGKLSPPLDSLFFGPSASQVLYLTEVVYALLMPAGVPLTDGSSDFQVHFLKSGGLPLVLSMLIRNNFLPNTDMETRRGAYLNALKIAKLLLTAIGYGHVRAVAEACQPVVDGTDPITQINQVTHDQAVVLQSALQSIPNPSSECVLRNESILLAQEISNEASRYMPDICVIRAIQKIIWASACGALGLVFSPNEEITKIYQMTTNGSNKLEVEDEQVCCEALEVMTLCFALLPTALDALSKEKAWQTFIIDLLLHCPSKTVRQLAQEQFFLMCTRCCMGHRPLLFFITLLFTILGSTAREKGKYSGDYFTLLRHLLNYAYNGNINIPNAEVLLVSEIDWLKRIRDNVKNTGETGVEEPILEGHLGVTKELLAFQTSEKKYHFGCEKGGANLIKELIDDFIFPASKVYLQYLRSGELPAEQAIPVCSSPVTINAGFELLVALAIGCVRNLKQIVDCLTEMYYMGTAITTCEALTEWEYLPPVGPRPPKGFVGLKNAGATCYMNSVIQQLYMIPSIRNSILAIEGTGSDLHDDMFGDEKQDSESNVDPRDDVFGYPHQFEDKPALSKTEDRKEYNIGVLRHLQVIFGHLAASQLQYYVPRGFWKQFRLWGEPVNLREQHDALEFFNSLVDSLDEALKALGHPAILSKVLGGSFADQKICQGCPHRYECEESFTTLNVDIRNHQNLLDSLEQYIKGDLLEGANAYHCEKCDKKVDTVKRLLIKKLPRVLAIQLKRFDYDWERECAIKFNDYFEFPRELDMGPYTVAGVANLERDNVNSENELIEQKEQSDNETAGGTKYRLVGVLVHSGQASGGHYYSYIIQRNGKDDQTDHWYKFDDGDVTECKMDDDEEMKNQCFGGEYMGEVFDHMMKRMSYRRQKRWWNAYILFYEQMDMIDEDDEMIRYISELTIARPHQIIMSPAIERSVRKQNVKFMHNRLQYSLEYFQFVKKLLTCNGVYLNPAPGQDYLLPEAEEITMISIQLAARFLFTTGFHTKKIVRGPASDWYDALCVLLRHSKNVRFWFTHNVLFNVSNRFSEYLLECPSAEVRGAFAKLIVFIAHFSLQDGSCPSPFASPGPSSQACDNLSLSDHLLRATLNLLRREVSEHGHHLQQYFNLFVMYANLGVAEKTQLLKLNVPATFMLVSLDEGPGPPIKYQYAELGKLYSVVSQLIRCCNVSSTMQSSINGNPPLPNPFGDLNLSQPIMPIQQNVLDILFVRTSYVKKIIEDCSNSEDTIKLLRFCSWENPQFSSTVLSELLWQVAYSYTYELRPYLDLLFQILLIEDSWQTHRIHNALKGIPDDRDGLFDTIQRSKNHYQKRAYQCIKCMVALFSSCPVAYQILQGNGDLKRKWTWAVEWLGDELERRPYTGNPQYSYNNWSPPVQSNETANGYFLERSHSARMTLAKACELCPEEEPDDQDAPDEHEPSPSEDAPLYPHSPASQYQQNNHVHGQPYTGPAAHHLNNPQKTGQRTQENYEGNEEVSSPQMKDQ
How it was run: as §1

[4] = target: UniProt P51784
UniProt P51784, sequence (P51784 whole entry): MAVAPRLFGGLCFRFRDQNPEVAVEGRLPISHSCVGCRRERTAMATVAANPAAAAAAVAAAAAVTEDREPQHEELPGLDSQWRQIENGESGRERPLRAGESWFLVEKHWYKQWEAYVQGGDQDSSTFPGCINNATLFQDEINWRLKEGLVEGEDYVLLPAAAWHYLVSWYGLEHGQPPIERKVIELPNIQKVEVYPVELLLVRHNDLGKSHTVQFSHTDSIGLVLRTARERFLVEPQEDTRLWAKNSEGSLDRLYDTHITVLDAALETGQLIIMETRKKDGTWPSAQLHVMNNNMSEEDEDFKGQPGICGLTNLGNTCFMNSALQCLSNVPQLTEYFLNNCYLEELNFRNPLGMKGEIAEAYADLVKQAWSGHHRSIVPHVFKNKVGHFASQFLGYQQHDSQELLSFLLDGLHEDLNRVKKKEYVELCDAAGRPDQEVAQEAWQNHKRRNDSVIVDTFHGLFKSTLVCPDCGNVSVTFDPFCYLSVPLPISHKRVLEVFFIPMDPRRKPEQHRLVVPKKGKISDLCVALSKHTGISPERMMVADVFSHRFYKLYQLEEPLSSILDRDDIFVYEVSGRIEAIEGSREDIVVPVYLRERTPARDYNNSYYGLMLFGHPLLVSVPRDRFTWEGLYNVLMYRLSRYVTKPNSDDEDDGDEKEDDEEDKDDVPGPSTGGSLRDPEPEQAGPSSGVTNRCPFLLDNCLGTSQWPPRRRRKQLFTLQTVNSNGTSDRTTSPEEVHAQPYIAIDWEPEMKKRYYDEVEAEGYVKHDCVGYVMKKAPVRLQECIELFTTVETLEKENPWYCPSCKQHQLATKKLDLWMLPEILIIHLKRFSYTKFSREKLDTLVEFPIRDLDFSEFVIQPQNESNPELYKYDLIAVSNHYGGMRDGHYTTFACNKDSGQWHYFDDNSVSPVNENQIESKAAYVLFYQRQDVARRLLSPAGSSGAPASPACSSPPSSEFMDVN
How it was run: as §1

[5] = target: T1, UniProt Q5T2D3
T1 sequence (whole entry): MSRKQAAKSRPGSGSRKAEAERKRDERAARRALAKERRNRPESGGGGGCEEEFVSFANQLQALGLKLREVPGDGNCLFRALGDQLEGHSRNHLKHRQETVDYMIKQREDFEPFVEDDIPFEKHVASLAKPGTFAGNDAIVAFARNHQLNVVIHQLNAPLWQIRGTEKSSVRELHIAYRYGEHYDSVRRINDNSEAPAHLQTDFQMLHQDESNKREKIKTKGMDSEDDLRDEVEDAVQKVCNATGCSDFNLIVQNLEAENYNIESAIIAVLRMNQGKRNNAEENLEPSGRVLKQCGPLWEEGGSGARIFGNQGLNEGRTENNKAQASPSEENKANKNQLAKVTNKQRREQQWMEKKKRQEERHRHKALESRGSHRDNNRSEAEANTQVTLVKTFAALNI
How it was run: as §1

[6] = target: T2, UniProt Q8TE49
T2 sequence (whole entry): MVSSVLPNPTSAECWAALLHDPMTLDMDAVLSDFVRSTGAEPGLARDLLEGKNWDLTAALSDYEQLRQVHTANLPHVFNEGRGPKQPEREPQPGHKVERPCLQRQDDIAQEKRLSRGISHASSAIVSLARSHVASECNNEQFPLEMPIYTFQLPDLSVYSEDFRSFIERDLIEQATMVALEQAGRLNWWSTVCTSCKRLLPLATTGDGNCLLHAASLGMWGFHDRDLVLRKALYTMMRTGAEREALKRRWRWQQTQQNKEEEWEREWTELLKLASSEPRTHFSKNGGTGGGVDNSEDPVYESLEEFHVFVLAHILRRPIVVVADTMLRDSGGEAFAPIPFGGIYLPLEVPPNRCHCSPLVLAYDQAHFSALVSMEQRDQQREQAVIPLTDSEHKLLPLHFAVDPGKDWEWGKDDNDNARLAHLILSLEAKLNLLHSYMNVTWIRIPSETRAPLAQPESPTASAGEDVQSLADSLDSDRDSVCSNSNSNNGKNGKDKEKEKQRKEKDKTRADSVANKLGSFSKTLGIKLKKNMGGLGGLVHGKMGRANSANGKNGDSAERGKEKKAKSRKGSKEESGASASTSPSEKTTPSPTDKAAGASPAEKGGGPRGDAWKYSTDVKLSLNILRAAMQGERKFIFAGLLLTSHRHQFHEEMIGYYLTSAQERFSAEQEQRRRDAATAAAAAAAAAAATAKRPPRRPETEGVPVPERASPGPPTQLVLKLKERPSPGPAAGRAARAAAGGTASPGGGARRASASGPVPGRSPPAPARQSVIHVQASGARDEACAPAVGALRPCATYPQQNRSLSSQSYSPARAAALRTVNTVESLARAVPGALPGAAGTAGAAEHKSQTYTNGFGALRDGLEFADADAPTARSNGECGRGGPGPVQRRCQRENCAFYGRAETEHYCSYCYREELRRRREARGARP
How it was run: as §1

[7] = target: T3, UniProt Q9P2H5
T3 sequence (whole entry): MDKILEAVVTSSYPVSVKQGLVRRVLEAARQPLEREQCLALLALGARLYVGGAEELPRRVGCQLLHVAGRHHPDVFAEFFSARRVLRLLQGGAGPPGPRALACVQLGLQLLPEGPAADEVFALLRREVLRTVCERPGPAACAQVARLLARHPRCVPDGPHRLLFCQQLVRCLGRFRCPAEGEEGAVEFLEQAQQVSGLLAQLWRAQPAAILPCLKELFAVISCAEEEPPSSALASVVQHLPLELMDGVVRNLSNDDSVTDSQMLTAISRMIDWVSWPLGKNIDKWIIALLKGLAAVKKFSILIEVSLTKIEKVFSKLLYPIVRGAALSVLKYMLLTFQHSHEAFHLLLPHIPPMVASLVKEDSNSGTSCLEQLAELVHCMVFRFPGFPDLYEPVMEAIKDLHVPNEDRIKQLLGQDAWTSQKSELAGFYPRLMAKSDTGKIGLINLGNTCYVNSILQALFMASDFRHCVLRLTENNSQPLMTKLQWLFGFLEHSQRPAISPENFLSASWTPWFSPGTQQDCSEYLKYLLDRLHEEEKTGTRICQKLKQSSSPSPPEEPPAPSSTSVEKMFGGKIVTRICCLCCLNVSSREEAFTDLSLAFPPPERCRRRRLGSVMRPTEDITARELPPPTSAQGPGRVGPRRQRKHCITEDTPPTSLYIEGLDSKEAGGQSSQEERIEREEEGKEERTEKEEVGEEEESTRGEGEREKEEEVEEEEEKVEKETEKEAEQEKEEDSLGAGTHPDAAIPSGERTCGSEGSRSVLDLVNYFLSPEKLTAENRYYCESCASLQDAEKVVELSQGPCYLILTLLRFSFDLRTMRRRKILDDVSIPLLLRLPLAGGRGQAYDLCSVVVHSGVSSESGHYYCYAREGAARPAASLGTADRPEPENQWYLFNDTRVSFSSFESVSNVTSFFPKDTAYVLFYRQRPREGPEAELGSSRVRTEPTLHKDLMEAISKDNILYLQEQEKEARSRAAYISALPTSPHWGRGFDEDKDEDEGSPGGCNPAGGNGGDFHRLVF
How it was run: as §1

[8] = target: T4, UniProt Q9UGI0
T4 sequence (whole entry): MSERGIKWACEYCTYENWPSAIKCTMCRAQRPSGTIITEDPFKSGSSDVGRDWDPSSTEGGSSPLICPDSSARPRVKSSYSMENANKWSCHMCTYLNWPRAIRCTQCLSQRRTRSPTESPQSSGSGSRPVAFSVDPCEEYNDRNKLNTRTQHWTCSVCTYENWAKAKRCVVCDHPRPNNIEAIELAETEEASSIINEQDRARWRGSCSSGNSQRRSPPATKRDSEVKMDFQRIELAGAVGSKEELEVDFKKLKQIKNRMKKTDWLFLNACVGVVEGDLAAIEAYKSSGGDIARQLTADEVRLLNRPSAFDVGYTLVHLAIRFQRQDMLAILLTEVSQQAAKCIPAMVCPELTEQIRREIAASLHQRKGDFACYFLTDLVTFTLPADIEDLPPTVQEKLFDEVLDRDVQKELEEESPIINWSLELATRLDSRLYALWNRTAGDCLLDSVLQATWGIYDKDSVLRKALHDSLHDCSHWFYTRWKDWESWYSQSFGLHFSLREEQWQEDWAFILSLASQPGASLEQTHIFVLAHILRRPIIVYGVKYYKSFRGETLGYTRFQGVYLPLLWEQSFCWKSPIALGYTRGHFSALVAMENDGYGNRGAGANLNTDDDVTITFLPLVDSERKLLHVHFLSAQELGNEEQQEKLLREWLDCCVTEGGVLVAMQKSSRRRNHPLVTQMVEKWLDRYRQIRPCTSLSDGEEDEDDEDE
How it was run: as §1

[9] = target: T5, YOD1 (UniProt Q5VVQ6)
T5 sequence (whole entry): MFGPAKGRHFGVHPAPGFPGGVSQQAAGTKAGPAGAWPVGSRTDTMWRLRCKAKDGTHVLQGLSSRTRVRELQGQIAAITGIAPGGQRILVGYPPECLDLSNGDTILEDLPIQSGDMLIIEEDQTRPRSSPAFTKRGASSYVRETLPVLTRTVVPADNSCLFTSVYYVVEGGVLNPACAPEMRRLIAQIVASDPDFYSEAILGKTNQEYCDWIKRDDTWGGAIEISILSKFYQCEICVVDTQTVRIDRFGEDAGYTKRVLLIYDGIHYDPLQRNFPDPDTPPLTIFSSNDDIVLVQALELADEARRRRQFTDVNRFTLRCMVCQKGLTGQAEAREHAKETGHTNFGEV
How it was run: as §1

Measured: log2 ratio of Biotin-Ahx-Ub-VS probe labelling

COc1ccc(CN(C)C(=O)CCl)cc1
inactive: [1] -0.178 | [2] -0.0169 | [3] -0.339 | [4] 0.00264 | [5] -0.273 | [6] -0.895 | [7] 0.0343 | [8] -0.846 | [9] -0.295
